Screening results: PubChem, National Center for Advancing Translational Sciences (NCATS)
Luciferase inh = Firefly luciferase inhibition profiling of diverse chemical library using quantitative high-throughput screening; AID 1347043, 2019; 2.5% of 76,000 active; purified P. pyralis luciferase, luminescence, biochemical; Luciferin 4-monooxygenase (Photinus pyralis), P08659; Potency, µM (series often up to 115 µM), hits mostly inhibitors; further: nearly all actives have a fitted effect of over 65% in size
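Luminescence read by CCD imager after adding enzyme (10nM final) to wells holding compound, titrated in qHTS. Substrates 10uM each D-luciferin and ATP; buffer 50mM Tris acetate pH 7.5, 10mM Mg acetate, Tween-20, BSA.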
GPT2 inh = Primary qHTS assay for inhibitors of Glutamate pyruvate transaminase 2 (GPT2). Alanine aminotransferase 2 (Homo sapiens), Q8TD30. Recombinant GPT2, coupled pyruvate oxidase/HRP Amplex Red fluorescence. Potency, µM (doses to about 57.7 µM), actives largely listed as inhibitors. 0.25% of 100,000 active; further: nearly all actives have a fitted effect of over 60% in size
Target sequence (Q8TD30 whole entry, looked up): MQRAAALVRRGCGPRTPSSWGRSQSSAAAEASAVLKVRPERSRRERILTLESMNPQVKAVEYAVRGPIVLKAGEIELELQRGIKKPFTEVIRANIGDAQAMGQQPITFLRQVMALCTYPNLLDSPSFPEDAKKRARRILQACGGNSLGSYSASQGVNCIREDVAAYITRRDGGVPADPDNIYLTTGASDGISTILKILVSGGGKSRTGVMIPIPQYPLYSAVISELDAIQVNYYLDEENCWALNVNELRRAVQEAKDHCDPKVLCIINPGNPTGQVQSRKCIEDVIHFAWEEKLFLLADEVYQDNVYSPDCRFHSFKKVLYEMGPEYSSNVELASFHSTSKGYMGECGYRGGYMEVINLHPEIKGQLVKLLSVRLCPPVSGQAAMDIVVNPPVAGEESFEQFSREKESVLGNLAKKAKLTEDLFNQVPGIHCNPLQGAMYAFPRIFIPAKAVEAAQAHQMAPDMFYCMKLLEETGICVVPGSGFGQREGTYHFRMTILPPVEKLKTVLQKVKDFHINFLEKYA
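Recombinant GPT2 (10ng/uL) with 250uM a-KG and 2mM L-alanine, 30 min at room temperature, in HEPES pH 7.5 buffer. Pyruvate detected by pyruvate oxidase/HRP/Amplex Red fluorescence after 30 min in the dark; AOA (50uM) as positive control.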
HEK293 tox = Cytotoxic Profiling in HEK 293 Cell Line of Diverse Libraries Using Quantitative High-Throughput Screening; HEK 293 viability, ATP luminescence (CellTiter-Glo), 48-72 h; Potency, µM (series often up to 115 µM), most hits filed as inhibitors; 6.6% of 94,000 active; further: nearly all actives have a fitted effect of over 60% in size
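HEK 293 seeded at 250 cells/well receive compound via pintool. After 48 or 72 hr at 37 degree Celsius, 5% CO2 and 95% humidity, CellTiter-Glo is dispensed and luminescence read following 10 min at room temperature.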
3T3 cytotox = Cytotoxic Profiling in NIH 3T3 Cell Line of Diverse Libraries Using Quantitative High-Throughput Screening; 4.3% of 94,000 active; Potency, µM (top dose mostly 96.7 µM), usual class: inhibitors; AID 1345082, 2018; NIH 3T3 viability, CellTiter-Glo ATP luminescence, 48-72 h; further: nearly all actives have a fitted effect of over 55% in size
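NIH 3T3 cells at 400 cells/well received 23 nL of compound by pintool and were incubated 48 or 72 h at 37 °C. Viability was read as ATP-coupled CellTiter-Glo luminescence.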
NPR1 antag = Natriuretic polypeptide receptor (hNpr1) antagonism - Primary qHTS. HEK293 hNpr1 GloSensor cGMP, ANP-stimulated luminescence. 1.6% of 76,000 active. Atrial natriuretic peptide receptor 1 (Homo sapiens), P16066. Potency, µM (titrated, usually from 46.3 µM), most hits filed as inhibitors; calls by dose curve; further: nearly all actives have a fitted effect of over 60% in size
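Compound pre-incubated 30 min at room temperature on GloSensor-loaded HEK293 cells stably carrying hNpr1 and the pGS-40F cGMP biosensor. Stimulation uses hNppA at 0.1 nM final; luminescence is taken at baseline and 20 min post-agonist.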
Large screens that a line does not name were inactive. Compounds with a hit are over-represented: about 10% of the library has one in this group of screens. Unless noted, the call rests on the fitted dose curve; in most records, active means well fitted curve in the direction sought with a large enough effect; inconclusive means small, poorly fitted or top-dose-only effect, or another doubt; inactive means no such curve, though single readings can be large; an effect the other way counts as inactive or inconclusive.

O=C(Nc1cccc(Cl)c1)C1CCCCN1Cc1ccc(-c2cccs2)cc1 (stereo unspecified)	HEK293 tox 28µM, 3T3 cytotox inconclusive (no result: Luciferase inh, NPR1 antag)
CCOCC1(C)COc2ccc(C(=O)Nc3cccc(OC)c3)cc2N1 (stereo unspecified)	Luciferase inh 20µM, HEK293 tox inconclusive
Cc1nn(-c2ccccc2)c2c1C(C(C)C)N(C1CCCN(C(=O)c3ccc(Cl)nc3)C1)C2=O (stereo unspecified)	HEK293 tox 39.8µM, 3T3 cytotox inconclusive (no result: Luciferase inh, GPT2 inh, NPR1 antag)
COCC1CN(Cc2cnn(C(C)C)c2)CC12CCNCC2 (stereo unspecified)	GPT2 inh inconclusive
C[C@H]1CCCN1C(=O)c1nnc(CNCc2ccc3c(c2)OCO3)n1-c1cccnc1	3T3 cytotox inconclusive
CCOC(=O)c1ccccc1NC(=O)CN1C(=O)NC(c2ccc(Cl)cc2)C2=C1COC2=O (stereo unspecified)	HEK293 tox inconclusive, 3T3 cytotox 40µM
O=C(NCc1cccnc1)C1(CCO)CC12CCOCC2 (stereo unspecified)	Luciferase inh 28µM
CC1CCN(S(=O)(=O)N2CCC(C(=O)N3CCC(Cc4nncn4CC4CC4)CC3)CC2)CC1	none
CC(C)c1noc(CC2CCN(C(=O)c3ccc(C(C)(C)C)cc3)CC2)n1	HEK293 tox inconclusive
O=C(Cc1c[nH]c2ncc(-c3ccccc3)cc12)NC1CCOCC1	HEK293 tox inconclusive, 3T3 cytotox inconclusive
Cc1ccc(NC(=O)Cn2ccn3nc(-c4ccc(F)cc4)c(CO)c3c2=O)c(C)c1	GPT2 inh inconclusive, HEK293 tox inconclusive, 3T3 cytotox inconclusive
CC(C)(C)CC(=O)N1CCCC(C(=O)Nc2cccc(-c3ccc(F)cc3)c2)C1 (stereo unspecified)	GPT2 inh inconclusive, HEK293 tox inconclusive, 3T3 cytotox inconclusive
Cn1ncc2c(C(=O)Nc3cccc(Cl)c3)cc(-c3cccc(F)c3)nc21	HEK293 tox 35.5µM, 3T3 cytotox inconclusive (no result: Luciferase inh, GPT2 inh, NPR1 antag)
COc1cccc(CCC(=O)N2CCC(c3n[nH]c(=O)n3-c3ccccc3)CC2)c1	none
CC(=O)N1CCN(c2nc3c(s2)CC(C(=O)NCc2ccc(C(C)C)cc2)CC3)CC1 (stereo unspecified)	HEK293 tox 45µM, 3T3 cytotox inconclusive, NPR1 antag inconclusive
CCN(Cc1cccnc1)C(=O)c1cc(-c2cnn(CC)c2)nc2cc(C)ccc12	Luciferase inh inconclusive, 3T3 cytotox 6.3µM
CN(Cc1cc(C[C@@H]2C[C@H](NCc3ncc[nH]3)C2(C)C)no1)c1ccccc1	Luciferase inh inconclusive, HEK293 tox 63µM, 3T3 cytotox 100µM
COc1ccc(-c2cnc3[nH]cc(CC(=O)NCc4cnccn4)c3c2)cc1	Luciferase inh inconclusive, HEK293 tox inconclusive, 3T3 cytotox 31.6µM
Cc1noc(-c2ccc3c(c2)OCO3)c1C(=O)NC(C)CCc1ccccc1 (stereo unspecified)	HEK293 tox 44.7µM, 3T3 cytotox inconclusive
O=C(c1ccc2c(c1)OCO2)N1CCN(c2cc(-c3ccc(F)cc3)[nH]n2)CC1	HEK293 tox inconclusive, 3T3 cytotox 14µM, NPR1 antag inconclusive
Cc1ccc(C2Cn3cnc(C(=O)N4CCC(C(=O)NCCC5=CCCCC5)CC4)c3CO2)cc1 (stereo unspecified)	Luciferase inh 28.2µM
COCCCn1c(=O)c(C(=O)NCC(F)F)nc2cccnc21	none (no result: Luciferase inh, NPR1 antag)
O=C(c1ccccc1)N1CCN(C(=O)c2nc3cccnc3n(Cc3ccccc3)c2=O)CC1	none (no result: Luciferase inh, NPR1 antag)
CC(C)(C#N)c1ccc(-c2cc(CO)ccn2)cc1	Luciferase inh 32µM, GPT2 inh inconclusive, HEK293 tox inconclusive, 3T3 cytotox inconclusive
Cc1cccc(CNC(=O)C2CC(c3ccc(F)c(C)c3)CN(C(=O)c3ccccc3)C2)c1 (stereo unspecified)	HEK293 tox 40µM, 3T3 cytotox 25µM
Cc1cc(N2CCN(Cc3nc(-c4cccc(Cl)c4)no3)CC2)cc(C)n1	HEK293 tox 40µM, 3T3 cytotox 22µM
CCCN1CCCC12Cc1ccccc1CN([S+](=O)([O-])c1ccccc1)C2 (stereo unspecified)	HEK293 tox inconclusive, 3T3 cytotox inconclusive (no result: Luciferase inh, NPR1 antag)
CC(C)n1cnnc1CC1CCCNC1 (stereo unspecified)	none
C#CCNC(=O)c1cc(C(C)(C)C)nc2c1cnn2C	HEK293 tox inconclusive, 3T3 cytotox inconclusive (no result: Luciferase inh, NPR1 antag)
CNC(=O)c1cc(C2CC2)nc2onc(C3CCN(C(=O)NC(C)C)C3)c12 (stereo unspecified)	none (no result: Luciferase inh, GPT2 inh, NPR1 antag)
Fc1ccc(-c2ccc3ncc(Nc4ncccn4)n3n2)cc1	3T3 cytotox inconclusive
COCCn1cnc2ccc(-c3ccccc3)nc2c1=O	Luciferase inh inconclusive, 3T3 cytotox inconclusive
O=C1CO[C@H]2CCN(Cc3ccc4c(c3)CCO4)CC[C@@H]2N1Cc1ccccc1	HEK293 tox inconclusive, 3T3 cytotox 100µM
Nc1nc(NCCCc2ccco2)cc(C2CC(O)C2)n1 (stereo unspecified)	HEK293 tox inconclusive, 3T3 cytotox inconclusive
Cc1ccccc1C(=O)NC1CCN(c2ccc3nnc(C4CC4)n3n2)CC1	3T3 cytotox inconclusive (no result: Luciferase inh, GPT2 inh, NPR1 antag)
Cc1cccc(C(=O)N2CCCC(c3noc(COc4ccccc4F)n3)C2)c1 (stereo unspecified)	HEK293 tox inconclusive, 3T3 cytotox inconclusive
O=C(CCCc1ccccc1)N1CCC(c2nc(C3CCOCC3)no2)C1 (stereo unspecified)	none
O=C(CN1C(=O)NC(c2ccc(Cl)cc2)C2=C1COC2=O)Nc1cc(F)cc(F)c1 (stereo unspecified)	HEK293 tox 25.1µM, 3T3 cytotox 25.1µM
O=C(NCc1cccc(Cl)c1)c1ccc2nc(-c3ccncc3)oc2c1	HEK293 tox inconclusive, 3T3 cytotox inconclusive (no result: Luciferase inh, NPR1 antag)
COc1ccc(S(=O)(=O)NC[C@H]2COCc3nc4ccc(C)cc4n32)cc1	HEK293 tox inconclusive, 3T3 cytotox 89µM, NPR1 antag inconclusive
Cc1ccc(-c2cc(C(=O)NCc3cccnc3)c3c(c2)ncn3C)cn1	3T3 cytotox 100µM
O=C(c1ccccc1F)N1CCC2(CC1)CC(c1cccc(C(F)(F)F)c1)=NO2	HEK293 tox 40µM, 3T3 cytotox inconclusive (no result: Luciferase inh, GPT2 inh, NPR1 antag)
